Hits are enriched below; roughly 4.1% of the tested compounds scored in any of these assays.
PglD inh: C. jejuni PglD acetyltransferase inhibitors, primary screen, biochemical, DTNB colorimetric, single point; UDP-N-acetylbacillosamine N-acetyltransferase PglD (Campylobacter jejuni); purified PglD enzyme, DTNB colorimetric CoA detection; inhibition, % at 12.5 µM; 360,000 tested, 0.098% active; AID 602405, 2012; in the data active means inhibition above about 16%, passing the limit was not always enough; inconclusive means no clear call, values can overlap the other calls
NSD2 inh: NSD2 histone methyltransferase inhibitors, primary screen, biochemical, AlphaScreen, single concentration, set 2; 310,000 tested, 0.54% active; inhibition, % at 12.5 µM; NSD2 peptide methylation, 120 min; Histone-lysine N-methyltransferase NSD2 (Homo sapiens), O96028; in the data active means inhibition above about 50%
F508del corr: F508del CFTR correction, initial screen, CFBE line, single point; CFBE cells, YFP halide quenching; stimulated with forskolin plus potentiator P3; % fluorescence drop versus neutral controls; 350,000 tested, 0.36% active; activity (quench increase), % at 7.58 µM; AID 720511, 2013;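 active means mean added fluorescence quench of at least 8% versus neutral control, with both replicates also reaching 8%; inconclusive means only one of the mean or replicate conditions met; inactive means mean below 8% and not both replicates reaching 8%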;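 further: cells transiently co-express mutant CFTR-F508del with the halide-sensitive YFP; corrector assay measuring rescue of mutant channel to the surface after 24 h compound exposure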
ALR H2O2 inh: inhibitors of human ALR sulfhydryl oxidase, primary screen, biochemical, H2O2 detection, HRP-luminol luminescence, single point | FAD-linked sulfhydryl oxidase ALR (Homo sapiens), P55789 | purified ALR, DTT oxidation | inhibition, % (test concentration not listed) | 290,000 tested, 3.8% active;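 active means mean replicate inhibition above about 79%, with every replicate also reaching it, limit read from the data; inconclusive means only one of the two criteria met; inactive means mean below limit and not every replicate reaching it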
Target sequence (P55789 whole entry, looked up): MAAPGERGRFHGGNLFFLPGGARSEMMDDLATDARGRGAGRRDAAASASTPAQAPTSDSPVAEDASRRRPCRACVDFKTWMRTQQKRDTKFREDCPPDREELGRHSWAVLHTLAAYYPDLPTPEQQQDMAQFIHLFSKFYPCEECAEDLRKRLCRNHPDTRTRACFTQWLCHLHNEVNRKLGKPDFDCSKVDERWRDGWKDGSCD
HIV Env fusion: inhibitors of HIV-1 Env-driven cell-cell fusion, primary screen, HeLa-JRFL effector, CEM21 target cells, luciferase; inhibition, % at 12.3 µM; AID 651610, 2012; 360,000 tested, 1.1% active;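 active means mean replicate inhibition score of at least 50 and every replicate individually at or above 50; inconclusive means only one of the two criteria met; inactive means mean below 50 and not all replicates reaching 50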;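 further: 0% = plate neutral controls and 100% = maraviroc near 300 nM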
Casp6 inh: human caspase-6 inhibitors, primary screen, biochemical, VEID-R110 fluorescence, single point, set 2 | P55212 | purified caspase-6, Z-VEID-R110 cleavage fluorescence | inhibition, % at 12.5 µM | 350,000 tested, 0.53% active | AID 686996, 2013;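 active means mean inhibition across replicates at least about 35%, with every replicate also reaching that limit, limit read from the data; inconclusive means only one of the two criteria met; inactive means neither criterion met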;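 further: 0% = median of neutral control wells and 100% = no fluorescence left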
Target sequence (P55212 24-179 limits assumed): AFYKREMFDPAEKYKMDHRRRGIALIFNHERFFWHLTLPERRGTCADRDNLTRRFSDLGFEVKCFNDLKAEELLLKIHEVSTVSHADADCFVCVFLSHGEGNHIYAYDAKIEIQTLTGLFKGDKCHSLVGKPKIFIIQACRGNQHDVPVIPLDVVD
Target sequence (P55212 194-293 limits assumed): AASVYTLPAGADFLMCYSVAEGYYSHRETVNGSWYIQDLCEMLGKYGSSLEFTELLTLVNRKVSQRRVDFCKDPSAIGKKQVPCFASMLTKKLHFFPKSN
Starred values were filed as active, the others as inactive; u = inconclusive; x = no result given; + = active, no number; [ ] = another dose, or the depositor's remark.

SMILES	PglD inh	NSD2 inh	F508del corr	ALR H2O2 inh	HIV Env fusion	Casp6 inh
Cc1ccc(-c2ccc(CCC(=O)O)n2NC(=O)c2ccco2)cc1	7	-1	x	92*	x	x
Cc1nnsc1-c1nnc(SCC(=O)c2ccc(C#N)cc2)n1C1CC1	0	-1	2	29	4	-1
Cc1cccc(C(=O)OCC(=O)c2c(N)n(CC(C)C)c(=O)n(C)c2=O)c1O	x	0	-6	-1	60*	1
CC=Cc1ccc2n(c1=O)C[C@H]1[C@H](CO)[C@@H](C(=O)Nc3ccc(-c4ccccc4)cc3)[C@@H]2N1CC (mixture of isomers)	x	x	1	x	x	3
C[C@H]1CCCCO[C@@H](CN(C)C(=O)CCC(F)(F)F)[C@@H](C)CN([C@@H](C)CO)C(=O)c2cc(NC(=O)NC3CCCCC3)ccc2O1	4	x	-2	x	33[16.7 µM]	1
COc1ccc(S(=O)(=O)/N=C2/NC(=O)/C(=C/c3ccco3)S2)cc1	x	26	-1	99*	x	62*
C/C(=N\Nc1nc2ccccc2[nH]1)c1ccccn1	2	11	2	x	65*	8
CC(C)NC(=O)Nc1ccc2c(c1)C(=O)N([C@@H](C)CO)C[C@@H](C)[C@@H](CN(C)C(=O)CCC(F)(F)F)OCCCC[C@@H](C)O2	-5	x	-1	x	86*[16.7 µM]	-3
O=C(C1CCCCC1)N1CC2(C1)[C@H](c1ccccc1)[C@H](CO)N2Cc1cncnc1	x	x	3	x	x	2
COc1cccc(NC(=O)N(C)C[C@H]2Oc3cc(C#Cc4ccccc4)ccc3S(=O)(=O)N([C@@H](C)CO)C[C@H]2C)c1	-3	x	4	x	-80[16.7 µM]	x
O=C(c1cc(COc2ccc3ncccc3c2)on1)N1CCC[C@H]1CO	-5	1	0	-24	59*	-2
O=C(Nc1cccc(F)c1)Nc1cccc(Cl)c1	1	-1	-3	-12	11	-2
c1ccc(-c2nc(-c3ccco3)n3ccccc23)cc1	5	-12	x	94*	-29	2
O=C(N1CCN=C1SCc1cccnc1)C12CC3CC(CC(C3)C1)C2	1	-1	x	99*	8	x
Clc1ccc(-c2nnc(SCc3ccon3)o2)c(Cl)c1	-3	7	x	-5	x	x
N#C/C(=N\Nc1ccc(Cl)c(Cl)c1)C(=O)C1CC1	-9	8	6	19	8	-3
O=C(NCCN1CCN(c2ccccc2F)CC1)C1CCCN(S(=O)(=O)c2cnc[nH]2)C1 (configuration not stated)	-4	x	2	88*	24	0
COc1ccccc1NC(=O)CSc1nc(=O)n(CCN(C)C)c2c1CCCC2	-8	2	-1	-4	-15	-3
O=S(=O)(c1ccc(S(=O)(=O)N(Cc2ccccc2)Cc2ccco2)cc1)N1CCCC1	-4	4	x	94*	-76	1
COc1ccc(COC(=O)NC2CCN(S(=O)(=O)c3ccc(OC)cc3)CC2)cc1	-3	-1	x	-1	56*	x
Clc1cccc(Cc2c(-c3ccco3)nc3c4ccccc4ccn23)c1	x	x	4	x	7	15
COc1ccc(CCNc2c3ccccc3nc3ccccc23)cc1OC	-7	9	10*	x	26	-4
CNC[C@H]1Oc2ncc(C#CC3CCCCC3)cc2C(=O)N([C@@H](C)CO)C[C@H]1C	3	x	-1	x	-7[16.7 µM]	0
Cn1cnc(S(=O)(=O)N[C@H]2CC[C@H](CC(=O)Nc3ccc(-c4ccccc4)cc3)O[C@H]2CO)c1	1	x	-2	x	-18[16.7 µM]	1
CCOC(=O)c1sc2nc3c(SCCC(=O)O)cc(C(=O)c4cc(OC)ccc4O)cn3c(=O)c2c1C	x	-4	0	x	72*	2
SMILES	PglD inh	NSD2 inh	F508del corr	ALR H2O2 inh	HIV Env fusion	Casp6 inh
COc1cc(C2Nc3cc(C)c(C)cc3NC3=C2C(=O)CC(C)(C)C3)ccc1OC(C)=O (configuration not stated)	3	2	4	80*	10	7
CCc1cnc(N2[C@@H](C#N)[C@H](c3ccc(C#Cc4ccccc4F)cc3)[C@@H]2CO)s1	5	x	-1	x	59*[16.7 µM]	2
Cc1ccc(C(=O)Nc2nc(-c3ccccn3)cs2)s1	-4	2	5	87*	39	5
O=C(O)CCc1ccc(-c2ccc(Br)cc2)n1-c1ccc(O)cc1	7	7	0	58	1	18
COc1ccc(-n2c(SCC(=O)Nc3nccs3)nnc2-c2ccc(Cl)cc2)cc1	x	-1	2	x	16	1
CCN(CCNC(=O)C1CCN(S(C)(=O)=O)CC1)c1ccccc1	-2	-1	x	99*	-10	x
O=C(c1ccccc1)N1CC(=O)N2[C@H](CO)[C@H](c3ccc(C#Cc4ccccc4)cc3)[C@H]2C1	x	x	1	x	x	-2
COc1cccc(Cl)c1NC(=O)N1CCc2c([nH]c3ccccc23)C1C(F)(F)F (configuration not stated)	x	-2	0	-8	83*	-1
CC(=O)COC(=O)C1=NN(c2ccccc2)C(=O)CC1	3	-5	1	-7	8	3
CCOC(=O)C1=C(N)Oc2cc(O)ccc2C1c1cccc([N+](=O)[O-])c1 (configuration not stated)	x	8	4	85*	4	2
O=C(N/N=C\C=C\c1ccc([N+](=O)[O-])o1)c1cccs1	-2	3	1	-22	-26	56*
C/C(=N\Nc1nc2ccccc2[nH]1)c1ccc2c(c1)OCCO2	x	9	6	99*	-48	x
CCn1c(=NC(=O)CS(=O)(=O)c2ccc(C)cc2)sc2cccc(OC)c21	1	1	-1	-8	75*	-8
CCN(CC)S(=O)(=O)c1cccc(NC(=O)c2ccc(-n3nc(C)cc3C)cc2)c1	-2	0	x	-3	67*	x
C[C@H](CO)N1C[C@H](C)[C@H](CN(C)C(=O)NC2CCCCC2)Oc2cc(C#Cc3ccc(F)cc3)ccc2S1(=O)=O	3	x	8.2*	x	43[16.7 µM]	2
CO[C@@H]1CN(C)C(=O)c2ccc(NC(C)=O)cc2OC[C@@H](C)N(S(=O)(=O)c2cn(C)cn2)C[C@@H]1C	-2	x	1	x	x	0
Nc1[nH]c(=O)ncc1-c1ccc([N+](=O)[O-])cc1	x	1	-1	x	-10	0
Cn1cnc2cc(NCc3ccccc3O)ccc21	3	12	-1	87*	0	2
CCOc1ccccc1NC(=O)CSc1nc(=O)n(CCN2CCOCC2)c2c1CCCC2	-7	1	0	1	4	-2
Cc1ccc(S(=O)(=O)Nc2ccc3c4c(cccc24)CC3)c(C)c1	1	1	x	x	x	x
CN(C)S(=O)(=O)c1ccc2nc(NC(=O)c3cccs3)sc2c1	0	33	x	86*	-142	x
